Results reported in PubChem BioAssay AID2685 (National Center for Advancing Translational Sciences (NCATS), 2010).
The campaign covered roughly 320,000 compounds. About 2,100 (0.66%) were called active. About 53% were inconclusive and are not listed. The call rests on the fitted dose curve; in most records, active means well fitted inhibition curve with a large enough effect in the signal ratio, with a control signal flat (not every such curve was filed as active); inconclusive means small, poorly fitted or top-dose-only effect, or effect the other way, or a change in a side signal; inactive means flat fitted curve, though single readings scatter; the % refers to the signal ratio. The list comes from a sample in which actives are over-represented; it also holds similar structures and randomly drawn compounds.

Assay: qHTS Assay for Lipid Storage Modulators in Drosophila S3 Cells;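 on cell number change: cells counted by Cell Tracker Red CMTPX staining in the red channel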; on lipid storage change, negative = inhibition: on the % scale 0 is the no-effect control and ±100 the full control effect
Settings: BODIPY lipid droplet fluorescence, 18-24 h, cells fed with added oleic acid; cell number change: measured here: cell count max response; series mostly up to 46.1 µM
Summary of the method: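 Laser-scanning cytometry quantifies lipid droplet accumulation (500–530 nm total intensity; droplet/cell object ratio) in oleic acid-fed (400 uM added) Drosophila S3 cells treated with a concentration series. 20 uM Triacsin C defined 100% inhibition.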
Potency means the concentration at half of the fitted maximal effect.

Structure (SMILES)	Potency	cell number change	lipid storage change, negative = inhibition
COc1ccc(NC(=O)N2CCN(c3nc4ccccc4n3C(C)C)CC2)cc1	14.6 µM (active)	-28.6%	–
CC1CN(S(=O)(=O)c2cccc(C(=O)Nc3ccccc3N3CCOCC3)c2)CC(C)O1 (stereo not given)	inactive	-20.3%	–
CSc1nc(=S)n(-c2ccccc2)c(C)c1C(C)=O	inactive	-14.2%	–
Cc1[nH]c2ccccc2c1C(=O)C(=O)N1CCN(C(=O)c2ccco2)CC1	inactive	27%	–
NS(=O)(=O)c1ccc(CNc2ncnc3sccc23)cc1	inactive	-15.1%	–
CN(C)N=C1c2cc(S(=O)(=O)N(C)C)ccc2-c2ccc(S(=O)(=O)N(C)C)cc21	inactive	-8.49%	–
Oc1ccc(Br)cc1/C=N/N1CCN(Cc2cccc3ccccc23)CC1	inactive	17%	–
O=C(CN1C(=O)C(=O)N(C2CCCC2)C1=O)NCCc1ccc(Cl)cc1Cl	4.11 µM (active)	-0.378%	–
Cc1cc(C(=O)CN2C(=O)C(=O)N(C3CCCC3)C2=O)c(C)n1CCc1ccc(F)cc1	20.6 µM (active)	-15.3%	–
O=S(=O)(c1ccc(Cl)cc1)N1CCn2c1nc1ccccc12	inactive	–	–
CCOC(=O)/C(=C\c1cccc(O)c1)c1nc2sc(C)c(C)c2c(=O)[nH]1	20.6 µM (active)	-21.1%	–
CC(=O)Nc1cccc(C(=O)NCCc2ccco2)c1	inactive	7.92%	–
CCCCCC(=O)Nc1cc(N(C)C)nc2ccccc12	inactive	6.14%	–
COc1ccc(Cl)cc1NC(=O)COC(=O)c1c(-c2ccccc2)noc1C	inactive	-24.6%	–
COCCN(C(=O)COC(=O)/C(=C/c1ccccc1)NC(C)=O)c1c(N)n(Cc2ccccc2)c(=O)[nH]c1=O	inactive	-11.6%	–
COc1ccc(-c2noc(CSc3nc4ccccc4c(=O)n3-c3ccc(C)cc3)n2)cc1	inactive	13.3%	–
N/C(=N\OC(=O)/C=C/c1ccccc1)c1ccccn1	inactive	–	–
Cc1nn(C)c(=S)n1-c1ccc(Cl)cc1	inactive	4.59%	–
CC1CC1C(=O)N(C)CC(=O)Nc1cccc(F)c1 (stereo not given)	–	-4.04%	-4.95% [at 0.0737 µM] (inactive)
CN1C/C(=C/c2cccnc2)C(=O)/C(=C/c2cccnc2)C1	1.84 µM (active)	-16.3%	–
CN(C)CCNC(=O)c1sc2nc(-c3ccccc3)cc(C(F)(F)F)c2c1N	inactive	-18.7%	–
N#C/C(=C\c1ccccc1)C(=O)NC1CC1	inactive	–	–
COc1cc(S(=O)(=O)N(Cc2cccnc2)Cc2cccc(OC)c2OC)ccc1-n1cnnn1	inactive	-1.62%	–
COc1ccc(CC(=O)NC2CC2)cc1OC	inactive	20.4%	–

Structure (SMILES)	Potency	cell number change	lipid storage change, negative = inhibition
Cc1cc(-c2ccc(C)c(S(=O)(=O)N3CCN(c4ccccn4)CC3)c2)on1	inactive	-26.7%	–
O=C(Nc1ccccc1)c1ccc(S(=O)(=O)N2CCCCC2)cc1	inactive	-9.41%	–
CCC(C)(C)n1nnnc1C(c1ccc(N(C)C)cc1)N1CCN(C2CCCCC2)CC1 (stereo not given)	inactive	1.78%	–
CCOC(=O)C(NC(=O)CC)(Nc1ccccc1)C(F)(F)F (stereo not given)	inactive	-9.13%	–
Cc1ccc(-n2ncc(C(=O)O)c2C2CCN(C(=O)OC(C)(C)C)CC2)cc1	inactive	-23.6%	–
Cc1ccc(-c2c(C(=O)N/N=C/c3ccco3)nnn2-c2nonc2N)cc1	inactive	-15%	–
Cc1c(C)n(Cc2ccc(F)cc2)c2ccc(C(=O)NCCCN3CCOCC3)cc12	29.1 µM (active)	38.2%	–
CCN(CC)CCn1c(=N)n(CCO)c2ccccc21	3.26 µM (active)	-11.1%	–
CCOC(=O)C1CCN(S(=O)(=O)c2ccc(-c3ccccn3)s2)CC1	inactive	18.1%	–
CC(C)(C)NC(=O)COC(=O)c1cc(S(=O)(=O)N2CCCCC2)ccc1N1CCOCC1	inactive	–	–
COc1ccc(-n2nc([N+](=O)[O-])c(=NCCc3ccc(C)cc3)n2O)cc1	inactive	-0.674%	–
COc1cccc(CC(=O)N(CCC2=CCCCC2)c2c(N)n(Cc3ccccc3)c(=O)[nH]c2=O)c1	inactive	-11.8%	–
CC(C)CCNC(=O)CCc1nnc(COc2ccccc2)o1	inactive	3.37%	–
O=C(OCC(=O)N1CCN(c2ccccc2)CC1)c1ccco1	23.1 µM (active)	-17.5%	–
Cc1ccc(-c2cc(C(F)(F)F)n3ncc(C(=O)NCc4ccco4)c3n2)cc1	inactive	-26.7%	–
Cc1cc(C)c(C)c(OCCN2CCOCC2)c1	inactive	-23.8%	–
CCOC(=O)CSc1[nH]c(=O)cc(C)c1C#N	inactive	23.9%	–
CCOC(=O)c1nc(Nc2ccc(C(C)=O)cc2)c2ccccc2n1	inactive	-13.6%	–
O=S(=O)(c1ccccc1)N1CCN(c2cccc(Cl)c2)CC1	inactive	-13.5%	–
O=Cc1ccccc1OS(=O)(=O)c1ccccc1	inactive	-9.79%	–
Cc1cc(=O)oc(C)c1C(=O)NCCCN1CCN(c2ccc(F)cc2)CC1	inactive	2.43%	–
Cc1ccc(C)c(NC(=O)CN(C)C(=O)Cc2ccccc2)c1	inactive	0.0719%	–
O=C(O)C1CC1C(=O)N1CCN(c2ccc(Cl)c(Cl)c2)CC1 (stereo not given)	inactive	16.3%	–
